PKA-R1A activ: activators of PKA-R1A complex; P00514+P68181; activation, % at 11.4 µM; AID 504707; PKA-R1A dissociation, Cy5-IP20 fluorescence polarization; scaled: DMSO 0%, 113 µM cGMP 100%; 0.083% of 340,000 active;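 active means percent activation above the mean of all tested compounds plus 3 SD, cut at about 19% in these data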;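 further: higher means more PKAc released from R1A so a rise in polarization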
PAFAH1B3 FP inh: blocks human PAF acetylhydrolase 1B catalytic subunit 3; 0.28% of 340,000 active; Q15102; recombinant PAFAH1B3, FP-rhodamine probe, fluorescence polarization; inhibition, % at 3.39 µM;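 active means inhibition above the screen-wide average of all tested compounds plus 3 SD, cut at about 25% in these data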
pPAFAH inh: inhibitors of human plasma PAF acetylhydrolase (pPAFAH) | Q13093 | recombinant pPAFAH, FP-rhodamine probe fluorescence polarization | inhibition, % at 3.39 µM | 1.5% of 330,000 active | AID 463082;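 active means inhibition above the mean inhibition across the screen plus 3 SD, cut at about 25% in these data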;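 further: inhibitors block binding of the rhodamine activity-based probe so polarization drops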
Target sequence (Q13093 whole entry, looked up): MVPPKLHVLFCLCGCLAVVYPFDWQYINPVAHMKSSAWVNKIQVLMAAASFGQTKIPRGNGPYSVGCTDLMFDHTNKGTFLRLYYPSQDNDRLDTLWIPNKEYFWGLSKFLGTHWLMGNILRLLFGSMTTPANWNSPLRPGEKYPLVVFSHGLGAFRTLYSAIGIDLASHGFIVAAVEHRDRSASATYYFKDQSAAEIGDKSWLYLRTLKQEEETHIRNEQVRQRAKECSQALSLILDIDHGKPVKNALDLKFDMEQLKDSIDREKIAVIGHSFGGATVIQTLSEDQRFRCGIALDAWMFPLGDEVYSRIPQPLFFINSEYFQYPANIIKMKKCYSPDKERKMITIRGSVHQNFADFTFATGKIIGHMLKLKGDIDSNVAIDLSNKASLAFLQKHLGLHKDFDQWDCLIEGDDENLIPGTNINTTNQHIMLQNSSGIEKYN
PKA-R2B act: activators of human PKA-R2B complex; PKA-R2B holoenzyme dissociation, Cy5-IP20 fluorescence polarization; R2B truncated from residue 108, S112A mutant; 0% DMSO only, 100% 113 µM cGMP; 0.079% of 340,000 active; activation, % at 11.4 µM; AID 504700; P22694+P31323;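 active means activation above a cutoff set at the mean over all compounds plus 3 SD, cut at about 18% in these data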;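 further: higher means more holoenzyme dissociation and a rise in polarization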
PAFAH2 inh: PAFAH2 (human) inhibition | 0.99% of 340,000 active | AID 492956 | recombinant PAFAH2, FP-rhodamine activity probe, fluorescence polarization | inhibition, % at 3.39 µM | Q99487;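 active means inhibition above the mean over all tested compounds plus 3 SD, cut at about 30% in these data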;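 further: inhibitors block probe labeling of enzyme so polarization drops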
PAFAH1B2 inh: PAFAH1B2 (human) inhibition. inhibition, % at 3.39 µM. recombinant PAFAH1B2, FP-rhodamine activity probe, fluorescence polarization. P68402. 1.2% of 340,000 active;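 active means inhibition above the mean of all tested compounds plus 3 SD, cut at about 24% in these data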
Target sequence (P68402 whole entry, looked up): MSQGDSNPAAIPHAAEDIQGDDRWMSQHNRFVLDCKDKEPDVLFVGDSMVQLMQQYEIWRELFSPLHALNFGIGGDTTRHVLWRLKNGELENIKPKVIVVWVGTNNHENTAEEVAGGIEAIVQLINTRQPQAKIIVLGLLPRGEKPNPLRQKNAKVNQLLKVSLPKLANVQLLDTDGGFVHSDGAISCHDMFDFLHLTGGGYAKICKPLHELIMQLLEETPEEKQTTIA
PAFAH2 FP conf: confirmation of human PAFAH2 inhibitors. shares compounds with PAFAH2 inh. recombinant PAFAH2, FP-rhodamine activity probe, fluorescence polarization. inhibition, % at 3.39 µM. 65% of 2,300 active. AID 493030;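 active means mean inhibition over three repeats above a set limit taken from the earlier primary screen, cut at about 30% in these data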;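 further: inhibitor blocks binding of rhodamine activity probe so polarization falls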
Large screens that a line does not name were inactive (follow-up assays come after a bar, where shown). The list is not random: actives were taken first. Their share in the collection is about 2.6%.

CC(=O)c1c(C)[nH]c(C(=O)OCC(=O)NCC(C)C)c1C	PAFAH2 inh 31 | PAFAH2 FP conf inactive
CN(C)S(=O)(=O)N(CC(=O)N(Cc1ccccc1)Cc1ccccc1)c1ccccc1	PAFAH2 inh 38 | PAFAH2 FP conf inactive
Cc1cc(=O)oc2c3c(cc(OCC(=O)NCCC(=O)O)c12)OC(C)(C)CC3	none (no result: pPAFAH inh)
O=C1OC2(CCCCC2)OC(=O)C1=CNc1nc2ccccc2s1	PAFAH2 inh 41.1 | PAFAH2 FP conf inactive
Nc1ccc(C(=O)OCC(=O)N2CCc3ccccc3C2)cc1[N+](=O)[O-]	PAFAH2 inh 50.9 | PAFAH2 FP conf 45.7
COc1ccc(CNC(=O)O[C@H]2C[C@@H]3C(=O)N(c4ccccc4)C(=O)[C@@H]3[C@@H]3CN(S(=O)(=O)c4ccc(C)cc4)C[C@]23O)cc1OC	none (no result: PAFAH1B3 FP inh, pPAFAH inh, PAFAH2 inh, PAFAH1B2 inh)
COc1ccccc1CNC(=O)COC(=O)c1ccc(NC(N)=O)cc1	PAFAH2 inh 56.0 | PAFAH2 FP conf 51.6
CCOc1ccc(C(=O)Nc2ccc(S(=O)(=O)N3C[C@@H]4C[C@@H](C3)c3cccc(=O)n3C4)cc2)cc1	none
CC(=O)c1ccc(S(=O)(=O)N2CCN(c3ccnc4cc(Cl)ccc34)CC2)cc1	none (no result: PAFAH1B3 FP inh, pPAFAH inh, PAFAH2 inh, PAFAH1B2 inh)
O=C(COC(=O)C1CC1)Nc1ccc2c(c1)OCO2	PAFAH2 inh 67 | PAFAH2 FP conf 54
O=[N+]([O-])c1ccc(Sc2nccn2Cc2ccccc2)c([N+](=O)[O-])c1	none
CCN(CC)S(=O)(=O)c1ccc(/C=C/C(=O)OCC(=O)NCc2cccs2)cc1	PAFAH2 inh 93.0 | PAFAH2 FP conf 80.0
O=C(COC(=O)c1ccc(OC(F)F)cc1)NCC1CCCO1 (configuration not stated)	none (no result: PAFAH1B3 FP inh, pPAFAH inh, PAFAH2 inh, PAFAH1B2 inh)
CCN(c1ccccc1)S(=O)(=O)c1cc(NC(=O)COC(=O)C2CC2)ccc1Cl	PAFAH2 inh 69 | PAFAH2 FP conf 59
CCOc1ccc(C(=O)/C=C/c2ccc(OC)c(OC)c2)cc1	none
O=C(O)C(C1CCCCC1)C1(O)CCCC1 (configuration not stated)	none (no result: pPAFAH inh)
Cc1ccc(O)c(NC(=O)Cc2ccc3ccccc3c2)c1	PAFAH2 inh 74 | PAFAH2 FP conf 68
N#CC1(NC(=O)COc2ccccc2[N+](=O)[O-])CCCCC1	none
COc1ccccc1NC(=O)N(C)C[C@@H]1OCc2cnnn2CCCC(=O)N([C@H](C)CO)C[C@@H]1C	none (no result: PAFAH1B3 FP inh, pPAFAH inh, PAFAH2 inh, PAFAH1B2 inh)
CN(C(=O)COC(=O)c1ccc2c(c1)OCCO2)C1CCCCC1	PAFAH2 inh 68.9 (no result: pPAFAH inh) | PAFAH2 FP conf 61.1
Cc1nn(-c2ccccc2)c(C)c1/C=C/C(=O)OCC(=O)Nc1ncc(C(F)(F)F)cc1Cl	PAFAH2 inh 45 | PAFAH2 FP conf 35
CCOc1ncccc1C(=O)OCc1nnc(-c2ccccc2)o1	PAFAH2 inh 47 | PAFAH2 FP conf 45
CCOc1ccc(-c2c(C(=O)N/N=C/C3CC=CCC3)nnn2-c2nonc2N)cc1 (configuration not stated)	none
Cc1nn(-c2ccccc2)c(C)c1NC(=O)COC(=O)c1ccccc1	none
NC1=CC(=O)C(=O)c2ccccc21	none (no result: pPAFAH inh)
COc1cc(C(=O)OCC(=O)NC2CCCCC2)cc(OC)c1OC	PAFAH2 inh 40.8 | PAFAH2 FP conf inactive
COc1ccc(Br)cc1CN1CCN(S(=O)(=O)Cc2ccccc2)CC1	none
Cc1ccc(NC(=O)CCCNC(=O)c2ccc(Cl)cc2)c(O)c1	none
Cc1ccc2nc(/C(C#N)=C/c3ccccc3C(=O)O)[nH]c2c1	none
COC(=O)c1ccccc1NC(=O)CN1C(=O)NC2(CCCCCCC2)C1=O	PAFAH2 inh 85 | PAFAH2 FP conf inactive
O=C(OCc1nnc(-c2ccccc2)o1)c1cccnc1Cl	none
CCNc1c(NS(=O)(=O)c2ccc(F)c(Cl)c2)c(=O)oc2ccccc12	none
COc1cc(/C=N/n2c(COc3ccccc3)n[nH]c2=S)cc(Br)c1O	PAFAH2 inh 52 | PAFAH2 FP conf 38
C=CCn1cnc2c(oc3ccccc32)c1=O	none (no result: pPAFAH inh)
O=C1C=C(Nc2ccccc2O)c2ccccc2C1=O	none
O=C(NC1CCN(S(=O)(=O)c2ccccc2C(F)(F)F)CC1)c1ccco1	none
O=C(COC(=O)c1ccccc1C(=O)c1ccc(Cl)c([N+](=O)[O-])c1)NC1CCCCCC1	PAFAH2 inh 61.9 | PAFAH2 FP conf 46.8
COc1ccc(N=C2NC(=O)/C(=C/c3ccco3)S2)cc1	none
CN1/C(=C\C(=O)COC(=O)c2ccco2)C(C)(C)c2ccccc21	PAFAH2 inh 33 | PAFAH2 FP conf 37
Cc1cccc(S(=O)(=O)Nc2ccc(-n3c(C)nc4ccccc4c3=O)cc2)c1	none
Cc1ccc(C(=O)OCc2nnc(-c3ccccc3)o2)s1	PAFAH2 inh 81 | PAFAH2 FP conf 73
Cc1ccc(NC(=O)COC(=O)/C=C/c2c(C)nn(-c3ccc(F)cc3)c2Cl)cc1F	PAFAH2 inh 72 | PAFAH2 FP conf 57
O=C(COC(=O)/C=C/c1ccco1)NCc1ccc(Cl)cc1	PAFAH2 inh 43 | PAFAH2 FP conf 38
NS(=O)(=O)c1cccc(NC(=O)COC(=O)c2ccccc2C(=O)c2ccccc2)c1	PAFAH2 inh 54 | PAFAH2 FP conf 51
COc1ccc(CCNc2ncnc3cc(OC)c(OC)cc23)cc1OC	none (no result: pPAFAH inh)
COC(=O)c1ccccc1S(=O)(=O)NNC(=O)Nc1ccccc1	PAFAH2 inh 34.4 | PAFAH2 FP conf inactive
CCOc1ccc(C(=O)OCC(=O)NCc2ccccc2)cc1OCC	PAFAH2 inh 72 | PAFAH2 FP conf 66
Cc1ccc(CNC(=O)CSc2nc(C)cs2)cc1	none
Cc1sc(NC(=O)CSc2n[nH]c(N)n2)c(C#N)c1C	none (no result: pPAFAH inh)
CCc1cc(C(=O)N(C)CC(=O)Nc2c(Cl)cccc2Cl)sc1C	none
CCOC(=O)c1c(C)oc2cc(Br)c(O)c(Br)c12	PAFAH2 inh 43 | PAFAH2 FP conf 31
O=C(C=Cc1ccccc1)c1cc(Br)ccc1O	none (no result: pPAFAH inh)
CN(Cc1ccccc1)C(=O)c1ccc([N+](=O)[O-])o1	none
O=C1CCC(C(=O)OCc2nnc(-c3ccc(Cl)cc3)o2)=NN1	none
COc1ccccc1CNC(=O)COC(=O)c1ccc(Cl)c(N)c1	PAFAH2 inh 33.0 | PAFAH2 FP conf 35.0
O=C(COC(=O)/C=C/c1ccc(F)cc1)NCc1cccs1	PAFAH2 inh 61.7 | PAFAH2 FP conf 46.6

Assay outcomes: PubChem, The Scripps Research Institute Molecular Screening Center
